Holding throughout (test): protein-binding microarray (PBM); PBM: ~300 nM protein, 6 mM HEPES pH 7.8, 80 mM KCl, 0.5 mM EDTA, 0.5 mM EGTA, 6% glycerol, 35 ng/ul poly-dIdC, 1% milk, 1 h, room temperature; Ap Aiptasia and Nv Nematostella (sea anemones) / Co Capsaspora / Aq Amphimedon (sponge) / Dm Drosophila / Hu human; RHD is the Rel homology domain; high values mean tight binding
Holding throughout (conditions): dsDNA, one strand shown

The target of experiment [1] is T1, GST-Nv-NF-kB (Cys allele) (Nematostella vectensis, UniProt E5G601 2-411).
T1 sequence: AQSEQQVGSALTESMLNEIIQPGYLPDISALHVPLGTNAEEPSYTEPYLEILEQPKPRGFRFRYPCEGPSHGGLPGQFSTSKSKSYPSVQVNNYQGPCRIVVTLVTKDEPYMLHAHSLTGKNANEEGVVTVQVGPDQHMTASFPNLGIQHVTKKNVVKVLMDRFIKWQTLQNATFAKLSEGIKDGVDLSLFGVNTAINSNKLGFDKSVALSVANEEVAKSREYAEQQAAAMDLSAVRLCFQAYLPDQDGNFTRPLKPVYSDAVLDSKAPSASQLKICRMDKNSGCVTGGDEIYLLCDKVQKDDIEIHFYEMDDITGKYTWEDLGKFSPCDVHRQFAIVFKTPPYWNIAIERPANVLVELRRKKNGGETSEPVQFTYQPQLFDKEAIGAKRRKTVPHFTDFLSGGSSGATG

The target of experiment [2] is T2, GST-Dm-Relish (Drosophila melanogaster, UniProt Q94527 99-473).
T2 sequence: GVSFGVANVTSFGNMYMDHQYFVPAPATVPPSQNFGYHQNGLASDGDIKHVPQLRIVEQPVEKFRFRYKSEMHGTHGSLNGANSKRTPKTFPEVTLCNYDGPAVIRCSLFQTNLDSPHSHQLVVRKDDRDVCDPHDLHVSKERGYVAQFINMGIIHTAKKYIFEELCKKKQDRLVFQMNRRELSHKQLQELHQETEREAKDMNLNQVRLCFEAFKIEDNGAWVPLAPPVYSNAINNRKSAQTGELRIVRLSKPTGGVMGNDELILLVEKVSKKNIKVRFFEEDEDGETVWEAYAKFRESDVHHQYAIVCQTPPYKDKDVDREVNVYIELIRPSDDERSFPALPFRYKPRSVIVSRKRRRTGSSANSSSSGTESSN

Experiment [3] addresses T3, GST-Aq-NF-kB (Amphimedon queenslandica, UniProt A9Y5G7 2-389).
T3 sequence: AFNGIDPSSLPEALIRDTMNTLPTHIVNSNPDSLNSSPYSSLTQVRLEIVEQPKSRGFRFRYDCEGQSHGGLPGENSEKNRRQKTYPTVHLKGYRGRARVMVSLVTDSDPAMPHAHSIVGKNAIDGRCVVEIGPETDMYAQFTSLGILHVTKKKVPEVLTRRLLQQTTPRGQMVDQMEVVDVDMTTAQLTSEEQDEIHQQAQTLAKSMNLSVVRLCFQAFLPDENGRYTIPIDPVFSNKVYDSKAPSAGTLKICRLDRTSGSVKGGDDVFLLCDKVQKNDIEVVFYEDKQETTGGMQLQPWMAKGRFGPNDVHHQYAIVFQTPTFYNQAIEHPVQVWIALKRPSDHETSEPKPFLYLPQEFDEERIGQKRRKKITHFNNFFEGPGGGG

The target of experiment [4] is T4, GST-Co-NF-kB (Capsaspora owczarzaki, UniProt F1ARL5 200-546).
T4 sequence: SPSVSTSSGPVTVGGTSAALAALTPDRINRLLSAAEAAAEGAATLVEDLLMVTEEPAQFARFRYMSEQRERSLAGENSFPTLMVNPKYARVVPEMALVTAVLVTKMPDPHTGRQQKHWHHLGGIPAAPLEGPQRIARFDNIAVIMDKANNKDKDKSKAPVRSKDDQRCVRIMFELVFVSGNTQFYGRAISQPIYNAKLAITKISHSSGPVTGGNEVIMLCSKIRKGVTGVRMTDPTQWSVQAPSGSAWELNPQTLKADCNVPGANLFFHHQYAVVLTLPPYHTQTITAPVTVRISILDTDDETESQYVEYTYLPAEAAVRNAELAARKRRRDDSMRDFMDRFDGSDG

Experiment [5] concerns the target T5, GST-Nv-NF-kB (Ser allele) (Nematostella vectensis, UniProt A7UNT2 2-411).
T5 sequence: T1 sequence with Q21R, C66S, S207N, E215Q, V217A, E225K, A268E, D399E

Changes are numbered by the printed parent chain.

In the case of “CCGATTAACATCAGGGATCGCCCTGATGTTAATCGGGTCTTGATTCGCTTGACGCTGCTG”, the results for the binding signal in experiment [1], in experiment [2] and in experiment [3] were 1.19 z-score, 3.26 z-score and 4.24 z-score, respectively.

In the case of “CCGATTAACATCATTGGGAAAAATGATGTTAATCGGGTCTTGATTCGCTTGACGCTGCTG”, the binding signal in experiment [1] was found to be 2.44 z-score; in experiment [4], 3.75 z-score; in experiment [3], 1.92 z-score.

With “CCGATTAACATCAGGGCAGTACCTGATGTTAATCGGGTCTTGATTCGCTTGACGCTGCTG”, the binding signal in experiment [1] was determined as 1.21 z-score; in experiment [2], 1.84 z-score; in experiment [3], 3.03 z-score.

As for “CCGATTAACATCAACGGAAATTCTGATGTTAATCGGGTCTTGATTCGCTTGACGCTGCTG”, the results for the binding signal in experiment [4] and in experiment [3] were 1.34 z-score and 1.24 z-score, respectively.

On to “CCGATTAACATCAAAATATTCCGTGATGTTAATCGGGTCTTGATTCGCTTGACGCTGCTG”, for which the values for the binding signal in experiment [4] and in experiment [3] were 1.07 z-score and 1.1 z-score, respectively.

Regarding “CCGATTAACATCAGGAAGTTACCTGATGTTAATCGGGTCTTGATTCGCTTGACGCTGCTG”, the binding signal in experiment [1] came to 1.29 z-score; in experiment [5] it was 1.31 z-score; in experiment [2], 2.36 z-score; in experiment [3] it was 2.57 z-score.

With “CCGATTAACATCAACCATGGGAATGATGTTAATCGGGTCTTGATTCGCTTGACGCTGCTG”, the binding signal in experiment [1] came to 1.18 z-score; in experiment [4] it was 1.67 z-score; in experiment [3] it was 1.99 z-score.

For the sequence “CCGATTAACATCAAGGACTTTCCTGATGTTAATCGGGTCTTGATTCGCTTGACGCTGCTG”, the binding signal turned out to be 1.03 z-score in experiment [1], 3.11 z-score in experiment [2] and 4.6 z-score in experiment [3].

Regarding “CCGATTAACATCATTATGGGAAATGATGTTAATCGGGTCTTGATTCGCTTGACGCTGCTG”, the binding signal in experiment [1] came to 2.63 z-score; in experiment [4] it was 2.21 z-score; in experiment [3] it was 1.44 z-score.

Regarding “CCGATTAACATCAGGAGTATCCCTGATGTTAATCGGGTCTTGATTCGCTTGACGCTGCTG”, the binding signal was 1.01 z-score in experiment [4] and 3.53 z-score in experiment [3].

Consider “CCGATTAACATCAGAAATGGGAATGATGTTAATCGGGTCTTGATTCGCTTGACGCTGCTG”, for which the binding signal in experiment [1] was 2.45 z-score; in experiment [4], 1.87 z-score; in experiment [3], 2.5 z-score.

As for “CCGATTAACATCAGGTAATTTACTGATGTTAATCGGGTCTTGATTCGCTTGACGCTGCTG”, the binding signal was found to be 1.68 z-score in experiment [1], 1.89 z-score in experiment [4], 5.32 z-score in experiment [2] and 2.13 z-score in experiment [3].

Turning to “CCGATTAACATCAGGGTTAGTTGTGATGTTAATCGGGTCTTGATTCGCTTGACGCTGCTG”, the binding signal turned out to be 1.11 z-score in experiment [4] and 1.57 z-score in experiment [3].

For the sequence “CCGATTAACATCACAAATGGGAATGATGTTAATCGGGTCTTGATTCGCTTGACGCTGCTG”, the binding signal came out at 1.95 z-score in experiment [1], 1.92 z-score in experiment [4], 1.56 z-score in experiment [2] and 2.36 z-score in experiment [3].

In the case of “CCGATTAACATCATTTCCCAAAATGATGTTAATCGGGTCTTGATTCGCTTGACGCTGCTG”, the binding signal in experiment [1] was 2.55 z-score; in experiment [4], 1.54 z-score; in experiment [2] it was 1.36 z-score; in experiment [3], 1.26 z-score.

Regarding “CCGATTAACATCAGGATTTTACCTGATGTTAATCGGGTCTTGATTCGCTTGACGCTGCTG”, the binding signal in experiment [1] stood at 2.01 z-score; in experiment [2] it was 3.21 z-score; in experiment [3] it was 3.66 z-score.

As for “CCGATTAACATCAGGAAATTTCCTGATGTTAATCGGGTCTTGATTCGCTTGACGCTGCTG”, the binding signal in experiment [1] amounted to 1.72 z-score; in experiment [2], 1.75 z-score; in experiment [3], 3.27 z-score.

Regarding “CCGATTAACATCAACTATCCCGCTGATGTTAATCGGGTCTTGATTCGCTTGACGCTGCTG”, the binding signal in experiment [4] stood at 1.37 z-score; in experiment [3], 1.07 z-score.

“CCGATTAACATCAAGGAATTTCCTGATGTTAATCGGGTCTTGATTCGCTTGACGCTGCTG”: the results for the binding signal in experiment [1], in experiment [2] and in experiment [3] were 1.75 z-score, 2.04 z-score and 4.35 z-score, respectively.

Take “CCGATTAACATCACGGAAATTTATGATGTTAATCGGGTCTTGATTCGCTTGACGCTGCTG”: the binding signal came to 1.07 z-score in experiment [4], 1.11 z-score in experiment [2] and 1.74 z-score in experiment [3].

As for “CCGATTAACATCAGGAATATACCTGATGTTAATCGGGTCTTGATTCGCTTGACGCTGCTG”, the binding signal in experiment [1] was 1.47 z-score; in experiment [2] it was 1.86 z-score; in experiment [3] it was 1.69 z-score.

As to “CCGATTAACATCACATGTGGGAATGATGTTAATCGGGTCTTGATTCGCTTGACGCTGCTG”, the binding signal was determined as 1.34 z-score in experiment [1], 2.62 z-score in experiment [4] and 2.05 z-score in experiment [3].

As for “CCGATTAACATCAGGAAAAGTCCTGATGTTAATCGGGTCTTGATTCGCTTGACGCTGCTG”, the results for the binding signal in experiment [1], in experiment [2] and in experiment [3] were 1.25 z-score, 2.98 z-score and 3.07 z-score, respectively.

Take “CCGATTAACATCAAATTGGGAAATGATGTTAATCGGGTCTTGATTCGCTTGACGCTGCTG”: the figures for the binding signal in experiment [1], in experiment [4] and in experiment [3] were 2.55 z-score, 1.89 z-score and 1.16 z-score, respectively.

As for “CCGATTAACATCACCCATGGGAATGATGTTAATCGGGTCTTGATTCGCTTGACGCTGCTG”, the binding signal in experiment [1] amounted to 1.13 z-score; in experiment [4], 2.05 z-score; in experiment [2] it was 1.03 z-score; in experiment [3], 2.51 z-score.
